Measurements as given in the supplement of paper PMC3334620.
Over roughly 33,000 sequences, “E-score (-0.5 to 0.5)” has its median near -0.054; the highest 2% begin near 0.35. For the sample, the highest values were picked, then their nearest neighbours and some sequences at random.

Each sequence was assayed against T1, Stb5 (UniProt P38699) (assay: PBM E-score (8-mer binding enrichment) (E-score (-0.5 to 0.5)); higher = stronger / more preferred TF binding). Conditions: protein concentration: 200 nM; construct: GST-full length.
T1 sequence: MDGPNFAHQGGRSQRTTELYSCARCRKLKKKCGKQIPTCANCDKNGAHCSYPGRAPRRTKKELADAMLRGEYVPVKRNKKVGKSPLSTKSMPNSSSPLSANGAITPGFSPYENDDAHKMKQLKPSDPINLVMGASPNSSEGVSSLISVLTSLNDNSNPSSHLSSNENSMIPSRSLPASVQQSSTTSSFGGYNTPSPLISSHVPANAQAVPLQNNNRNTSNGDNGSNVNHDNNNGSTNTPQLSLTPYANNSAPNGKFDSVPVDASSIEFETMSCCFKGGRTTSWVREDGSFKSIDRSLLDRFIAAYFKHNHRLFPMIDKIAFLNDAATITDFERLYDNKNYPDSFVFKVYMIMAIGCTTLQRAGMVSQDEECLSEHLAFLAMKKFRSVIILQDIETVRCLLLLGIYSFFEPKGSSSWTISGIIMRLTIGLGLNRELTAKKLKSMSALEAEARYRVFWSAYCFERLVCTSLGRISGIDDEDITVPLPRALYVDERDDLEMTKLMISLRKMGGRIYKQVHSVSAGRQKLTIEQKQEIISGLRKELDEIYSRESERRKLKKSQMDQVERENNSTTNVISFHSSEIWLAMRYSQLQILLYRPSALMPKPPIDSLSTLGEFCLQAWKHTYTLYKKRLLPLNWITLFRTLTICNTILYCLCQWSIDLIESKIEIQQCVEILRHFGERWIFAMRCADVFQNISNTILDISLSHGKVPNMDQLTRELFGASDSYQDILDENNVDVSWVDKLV
Method: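 Universal 'all 10-mer' protein binding microarrays (Agilent AMADID 015681) probed with GST-tagged S. cerevisiae TFs (full-length or DBD) made by in vitro transcription/translation (PURExpress), about 100-200 nM. Bound TF was detected with fluorescent anti-GST. Each ungapped 8-mer (which stands for itself and its reverse complement) is scored by the PBM enrichment score (E-score), a modified Wilcoxon-Mann-Whitney statistic from -0.5 to +0.5, computed with the Universal PBM Analysis Suite. Scale: above 0.35 generally sequence-specific binding.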

| Sequence | PBM E-score |
| --- | --- |
| CATGCGGA | 0.167 |
| GTCCGCAA | 0.196 |
| GAGCCAGC | 0.00015 |
| ACTCCGGA | 0.355 |
| AAGGCCGC | 0.441 |
| ACTCCGGG | 0.327 |
| ATTGTCCG | 0.372 |
| CGGTACTA | 0.474 |
| CCCATTGC | 0.0345 |
| CGCTTCCG | 0.208 |
| AGGACTGA | -0.184 |
| CCCGTTTA | 0.188 |
| CGGTGAAG | 0.12 |
| ACCGCGGA | 0.358 |
| CGTCGGAG | 0.343 |
| AATGTCCA | -0.0901 |
| AACCCGCT | 0.222 |
| ATATCTCC | 0.397 |
| AATACCGC | 0.454 |
| AGACCAGC | -0.285 |
| ACCGGCAG | 0.277 |
| AAAACGCC | 0.368 |
| ACTTGACC | -0.0754 |
| AAGGCCTT | -0.163 |
| ACTCTTTG | -0.24 |

| Sequence | PBM E-score |
| --- | --- |
| AAGGCCCG | 0.359 |
| CACAAGCG | -0.0542 |
| CGCGGGAA | 0.272 |
| AGGTCCCA | -0.357 |
| TGGAAGAA | -0.0838 |
| GGGATCTA | 0.0662 |
| CCCGCTGC | 0.209 |
| GGACCGCA | 0.188 |
| AGGCGTTG | -0.11 |
| AGACCGAG | 0.177 |
| GGGTTTTA | 0.322 |
| AGCGGGGG | 0.277 |
| TCACCGAA | 0.217 |
| CGGCCGGC | 0.284 |
| AACCCCCA | -0.0755 |
| CTCGGATA | 0.0597 |
| ATGTCGGA | 0.303 |
| ATGCCGGG | 0.287 |
| AGGGTTAA | -0.179 |
| AGGTGCGA | 0.0754 |
| CAGTCCCG | 0.192 |
| ACCGACAG | 0.363 |
| CTCTTAAA | -0.0109 |
| CAGCGGAA | 0.164 |
| CTAACACC | 0.401 |

| Sequence | PBM E-score |
| --- | --- |
| CCTCCATC | -0.18 |
| AGAAGCCT | -0.0816 |
| CGGTATTC | 0.275 |
| CCTTTTGA | -0.106 |
| TGGTGACA | 0.0421 |
| ATAAGACC | 0.397 |
| ATATCCCC | 0.395 |
| CGGATTTC | 0.223 |
| TGGACCCA | -0.218 |
| TAATACTA | -0.0352 |
| AAGTCCCG | 0.385 |
| ATGCGACC | 0.0704 |
| GCCGGACC | 0.281 |
| TGTCCCAA | -0.0294 |
| AAACCGAT | 0.121 |
| CCGACGAC | 0.312 |
| CGGGCTCA | 0.358 |
| AGTGGCGG | 0.292 |
| ATGTGGGC | 0.089 |
| AGGCCCGC | 0.36 |
| CCCGGCTA | 0.337 |
| AATGACCG | 0.365 |
| CGGTTTTA | 0.41 |
| CGAGGTGC | -0.146 |
| AGTCTTAC | -0.185 |

| Sequence | PBM E-score |
| --- | --- |
| ACGCCGTG | 0.297 |
| CCGCGCCG | 0.288 |
| GGGGTGTA | 0.178 |
| CGTGATAC | -0.0683 |
| GGTCCGAC | 0.411 |
| GGGGCGGA | 0.293 |
| GAGTCCGC | 0.371 |
| ACACCGTA | 0.346 |
| GGAACTAA | 0.373 |
| GGACCTAA | 0.365 |
| AACGACGG | 0.242 |
| CGGACCGC | 0.298 |
| AAACCCGC | 0.414 |
| CCATCGCG | 0.195 |
| CCGGTGTA | 0.366 |
| GATACCGC | 0.35 |
| CGGATCTA | 0.424 |
| ATAATCCG | 0.103 |
| CCACCGTC | 0.246 |
| ACCAGGCA | -0.187 |
| CCGGCGGC | 0.327 |
| GACCGCAC | 0.18 |
| ACAGTACG | -0.197 |
| ACAGGATC | -0.312 |
| CAGCCATA | -0.263 |

| Sequence | PBM E-score |
| --- | --- |
| CTGGCCAC | -0.199 |
| CCGTGAGC | 0.196 |
| ACCCGACG | 0.287 |
| GAAGGCAA | -0.234 |
| GGGGGACA | -0.187 |
| CTCCCGAG | -0.213 |
| TGTATACA | 0.0199 |
| CCCTCACC | -0.225 |
| AGGCCCAG | -0.226 |
| GAACAGCC | -0.134 |
| ATAAACCC | 0.373 |
| AATCGGTC | 0.234 |
| AGCGGAAT | 0.228 |
| CGAGCGGA | 0.385 |
| GCAAGACC | 0.146 |
| CCTATCAG | -0.131 |
| ACGGTGAT | 0.367 |
| CCCGGTGC | 0.315 |
| AAGTTCTG | -0.231 |
| ATGAGCTC | -0.262 |
| CTGAAATA | -0.0506 |
| AGATAAGC | -0.142 |
| AGGTTCAC | -0.164 |
| CTCGGCAC | 0.187 |
| CTCGTCCA | -0.102 |

| Sequence | PBM E-score |
| --- | --- |
| ATCTGCCA | -0.118 |
| CACAACGG | 0.166 |
| GACCAAAC | -0.0734 |
| ACTATTCA | -0.084 |
| AACATCCC | 0.149 |
| TACTAGCA | -0.277 |
| TCGCCTCA | -0.162 |
| CCGCCCCC | 0.335 |
| CGCGGTAG | 0.249 |
| CACATCTG | -0.103 |
| GAGTTCGC | 0.0473 |
| AATACCGA | 0.415 |
| GCCGATAA | 0.313 |
| ACCAGCCC | 0.211 |
| GTCCGTTA | 0.355 |
| ACGGCGAC | 0.264 |
| ACCCTGTG | -0.19 |
| AGACCGAT | 0.272 |
| CTATCTCC | 0.235 |
| GCCCCGAC | 0.371 |
| AATATCCG | 0.39 |
| CAGCAGGA | -0.194 |
| CGGGGGCA | 0.275 |
| CGGCGGTA | 0.451 |
| ACCACCCA | -0.217 |

| Sequence | PBM E-score |
| --- | --- |
| AATGGTGA | -0.231 |
| CATTTCTA | 0.0892 |
| GAAGTTCC | 0.0956 |
| AGGTAGTA | 0.0131 |
| GGGTGTAA | 0.251 |
| CGGGGACC | 0.051 |
| GTGAGCAA | -0.0477 |
| CGGTAACC | 0.165 |
| CGGTGCCA | 0.414 |
| AGAAACCA | -0.212 |
| CGGTGGTA | 0.441 |
| AAATGCCC | 0.0775 |
| GGTACCGA | 0.286 |
| CGCCCGCC | 0.258 |
| CCGAACTA | 0.177 |
| TCTGAGCA | -0.254 |
| CGCCGCCA | 0.348 |
| ATAATGCG | 0.0614 |
| AGGTCGGA | 0.326 |
| ATCACCTC | 0.0381 |
| AGAGGTAC | -0.205 |
| CTTTAGCA | 0.133 |
| GATTTGAC | 0.0761 |
| CGCCGACG | 0.395 |
